Results published in PubChem BioAssay (NCI).
About 79,000 compounds went through this panel and 15% of them were active in at least one assay; those are over-represented in the sample as a whole. Calls of active or inactive are those of the source. Rule as the data show it: active = growth inhibition above about 70%; inactive = the rest.

Key:
[1] = NCI Yeast Anticancer Drug Screen. Data for the rad50 strain (AID 155);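 also: 0% = growth of vehicle-only cultures of the same strain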; conditions: S. cerevisiae rad50 strain growth inhibition; at 50.0 µM; active compounds read high
How it was run: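 Yeast carrying a defined DNA repair defect were exposed to test compounds, and growth was compared with vehicle-treated controls to give percent inhibition.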

[2] = NCI Yeast Anticancer Drug Screen. Data for the mec2-1 strain (AID 157); conditions: S. cerevisiae mec2-1 strain, at 50.0 µM, active compounds read high
How it was run: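 Using mec2-1 yeast: add compound, measure growth, express inhibition versus vehicle-treated cultures.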

[3] = NCI Yeast Anticancer Drug Screen. Data for the sgs1 mgt1 strain (AID 161);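 also: 0% = growth of cultures given vehicle only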; conditions: S. cerevisiae sgs1 mgt1 strain, at 50.0 µM, active compounds read high
How it was run: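 Percent growth inhibition was derived by comparing compound-exposed mutant yeast with vehicle-exposed cultures. The strain carries alterations in DNA damage repair.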

[4] = NCI Yeast Anticancer Drug Screen. Data for the cln2 rad14 strain (AID 165);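 also: 0% = growth equal to vehicle treated cultures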; conditions: S. cerevisiae cln2 rad14 strain, at 50.0 µM, active compounds read high
How it was run: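 Yeast strain cln2 rad14, bearing defects in cell cycle control and DNA repair, serves as the test system; values reflect growth inhibition compared with vehicle.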

[5] = NCI Yeast Anticancer Drug Screen. Data for the bub3 strain (AID 167); conditions: S. cerevisiae bub3 mutant strain, at 50.0 µM, active compounds read high
How it was run: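 Compounds were applied to a genetically altered yeast strain carrying a cell-cycle control defect. Growth inhibition was scored against vehicle-treated controls.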

[6] = NCI Yeast Anticancer Drug Screen. Data for the mlh1 rad18 strain (AID 175); conditions: S. cerevisiae mlh1 rad18 strain growth inhibition; at 50.0 µM; active compounds read high
How it was run: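 Steps: expose repair-defective yeast to compound; measure growth; express inhibition against vehicle-treated controls.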

Measured: growth inhibition

NC(=O)NC1=NCCC(=O)N1CCc1c[nH]c2ccccc12
active: [2] 75.9% | [3] 84.2% | [4] 78.5% | [5] 77.7% | [6] 88%
inactive: [1] 51.3%

Oc1ccc(Br)cc1/C=N\NC(=S)Nc1ccc2cn[nH]c2c1
inactive: [1] 47.1% | [2] 23.9% | [3] 47.8% | [4] 24.9% | [5] 2.1% | [6] 40.4%

Nc1[nH]c(=S)[nH]c(=O)c1NS(=O)(=O)c1cccc([N+](=O)[O-])c1
inactive: [1] -14.1% | [2] -10% | [3] -22.1% | [4] -18.2% | [5] -11.4% | [6] 12.8%

Nc1ccc(NC(=S)Nc2ccccc2)cc1
inactive: [1] -2.35% | [2] -18.3% | [3] -3.15% | [4] 2.2% | [5] -7.05% | [6] -12.7%

CC(=O)Oc1ccc(-c2ccccc2)cc1
inactive: [1] 23.3% | [2] 20.8% | [3] 16% | [4] 3.1% | [5] 18% | [6] 26.3%

c1cc2cc(C3=NCCN3)[nH]c2cc1C1=NCCN1
inactive: [1] 12.8% | [2] 35.4% | [3] 29.1% | [4] 43.5% | [5] 18.6% | [6] 26.2%

C=CCOC(=O)C1CC(C)=CC(C)C1C (stereo unspecified)
inactive: [1] 23.5% | [2] 3.6% | [3] -13.7% | [4] -46.4% | [5] -12.1% | [6] 5.2%

N#CSC1C=CS(=O)(=O)C1 (stereo unspecified)
inactive: [1] 44.6% | [2] 4.05% | [3] 19.6% | [4] -44.1% | [5] 3.55% | [6] 58.8%

CN(C)c1noc2c1c(=O)n(C)c(=O)n2C
inactive: [1] -27.8% | [2] -9.95% | [3] -11.6% | [4] -12.1% | [5] 2.6% | [6] 14.8%

Brc1nccs1
inactive: [1] -21.9% | [2] -21.4% | [3] -13.2% | [4] -11.1% | [5] -9.05% | [6] -27.1%

O=C(O)C(c1ccccc1)S(=O)(=O)c1ccccc1 (stereo unspecified)
inactive: [1] 3.55% | [2] -7% | [3] 8.85% | [4] -16.7% | [5] -11.5% | [6] 5.95%

Cc1ccncc1C#N
inactive: [1] 5% | [2] -2.25% | [3] -0.9% | [4] 6.55% | [5] 0.3% | [6] 3.95%

CCN(CC)C(=O)Sc1ccc(SC(=O)N(CC)CC)cc1
inactive: [1] -5% | [2] 12.6% | [3] -2.05% | [4] -5.65% | [5] -3.3% | [6] -6.4%

N#CC(F)(F)C(F)(F)C(F)(F)C(F)(F)C(F)(F)C(F)(F)C(F)(F)F
inactive: [1] 33.5% | [2] -18.8% | [3] -11.2% | [4] -21.8% | [5] -15.3% | [6] -4.6%

c1ccc(-c2nc(-c3nn[nH]n3)c3ccccc3n2)cc1
inactive: [1] -1.2% | [2] 13.7% | [3] 2.85% | [4] -19.6% | [5] 14.5% | [6] 20.8%

CC(C)c1ccccc1N1C(=O)CC(Sc2ccccc2N)C1=O (stereo unspecified)
inactive: [1] -5.45% | [2] -12.8% | [3] -9.25% | [4] -28.6% | [5] 0.15% | [6] 3.8%

CON(C)S(=O)c1ccc([N+](=O)[O-])cc1 (stereo unspecified)
inactive: [1] 29.8% | [2] 19.1% | [3] 5.45% | [4] -15.6% | [5] -6.05% | [6] 22.1%

O=C1NC(=O)C2CCC12 (stereo unspecified)
inactive: [1] 1.95% | [2] -4.2% | [3] 1.45% | [4] -20.7% | [5] 8.95% | [6] 18.2%

CC(/C=N/N(C)C1=NCCCN1)=N/N(C)C1=NCCCN1
inactive: [1] 14.3% | [2] 1.6% | [3] -7.35% | [4] -35.6% | [5] -2.55% | [6] 11.2%

CCCCNC(=O)c1cc(S(=O)(=O)n2cc[nH]c2=O)c(SC)cc1Cl
inactive: [1] 4.1% | [2] 2.7% | [3] 15.8% | [4] -2.75% | [5] -5.05% | [6] 31.2%

COC(=O)/C=C/C(=N/N(C)c1ccccc1)c1ccccc1
inactive: [1] 3.35% | [2] -0.2% | [3] 2.75% | [4] -49% | [5] 11% | [6] -5.15%

Cc1ccccc1S(=O)(=O)NSc1ccccc1[N+](=O)[O-]
inactive: [1] 28.2% | [2] -5.25% | [3] 33% | [4] 1.85% | [5] -12.8% | [6] 25.7%

CCCCCCN(C(=O)Oc1ccccc1)C(C#N)c1ccccc1 (stereo unspecified)
inactive: [1] 0.1% | [2] 5.55% | [3] -16.8% | [4] -14.7% | [5] 1.75% | [6] -20.2%

CCCCC(CC)CN(CCOC(=O)c1cc2ccccc2oc1=O)CC(CC)CCCC (stereo unspecified)
inactive: [1] 20.8% | [2] -4.2% | [3] 48.8% | [4] 55% | [5] 20.8% | [6] 31.8%

COc1ccc(NC(=O)C(=O)Cc2nc3ccc([N+](=O)[O-])cc3[nH]c2=O)c(OC)c1
inactive: [1] 9.85% | [2] 14.7% | [3] -3.7% | [4] 3.95% | [5] 6.15% | [6] 22.6%

Cc1ccc2sc3cc(=O)cc(C)c-3nc2c1
inactive: [1] 14.7% | [2] 0.7% | [3] -15.1% | [4] 8.35% | [5] 38.4% | [6] 25.4%

Cc1ccc(CNC(=O)Nc2c(C)cccc2C)cc1C
inactive: [1] 8.8% | [2] 2.55% | [3] 9.75% | [4] -6.3% | [5] 14.4% | [6] 3.45%

O=C(CC1Sc2ccccc2NC1=O)NNc1c(Cl)cc(Cl)cc1Cl (stereo unspecified)
inactive: [1] 6.45% | [2] 0.9% | [3] 4% | [4] 17.3% | [5] 0.55% | [6] 33%

C(=C\c1ccc(-c2ccccc2)cc1)/c1ccc(-c2ccccc2)cc1
inactive: [1] -16.2% | [2] -19.9% | [3] 4.4% | [4] -5.3% | [5] -16.7% | [6] -16.4%

Nc1ccc(N=Nc2ccc(C(=O)O)cc2)cc1
inactive: [1] -32.9% | [2] -48% | [3] 18.1% | [4] 3% | [5] -26.4% | [6] -7.6%

Cc1ccc(NCC(=O)N2CC(=O)Nc3ccccc32)cc1
inactive: [1] -28.6% | [2] -21% | [3] -35.2% | [4] -4.45% | [5] -23.2% | [6] -15.8%

Cc1cc(=O)c2c(C)nn(-c3ccccc3)c2[nH]1
inactive: [1] -16.3% | [2] -36.2% | [3] 10.3% | [4] -9.15% | [5] 2.4% | [6] -1.85%

N/N=C(\N)N(Cc1ccccc1)c1ccccc1
inactive: [1] 10.3% | [2] 25.7% | [3] 2.85% | [4] -11.6% | [5] -2.6% | [6] 4.75%

c1ccc(-c2nc3c(N4CCOCC4)ncnc3o2)cc1
inactive: [1] -3.25% | [2] -4.65% | [3] 7.95% | [4] -2.55% | [5] -4.8% | [6] 2.75%

Cc1ccc(C)c(NC(=O)C2C(=O)C(=O)N(c3cc(C)ccc3C)C2=O)c1 (stereo unspecified)
inactive: [1] 29.4% | [2] -8.3% | [3] -18.5% | [4] 7.2% | [5] -0.95% | [6] 10.7%

COc1ccc(/C=C\c2cc(OC)c(OC)c(OC)c2)cc1OC(=O)CC(N)C(=O)O (stereo unspecified)
inactive: [1] -19.6% | [2] -10.3% | [3] -8.65% | [4] -6.65% | [5] -1.55% | [6] -5.8%
